Assay outcomes as filed in PubChem BioAssay.
This is a sample that favours compounds with a hit; in the whole collection about 3.7% have one here.
HTT aggregate = qHTS Multiplex Assay to Identify Dual Action Probes in a Cell Model of Huntington: Aggregate Formation (GFP); AID 1688, 2009; 220,000 tested, 1.1% active; Potency, µM (titrated, usually from 46.1 µM), without a hit: at the highest dose activity change, negative = inhibition, actives largely listed as inhibitors; PC12 HttQ103-GFP aggregates, Acumen cytometry, 40 h; further: on the % scale 0 is the no-effect control and ±100 the full control effect; nearly all actives have a fitted effect of over 60% in size
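PC12/HTTQ103-GFP, ecdysone-inducible; teb 100 nM; cpd qHTS titration; GFP aggregates read on laser cytometer, Ex 488/Em 500-530 nm.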
HTT cytoprotect = qHTS Multiplex Assay to Identify Dual Action Probes in a Cell Model of Huntington: Cytoprotection (ATP) | 230,000 tested, 0.14% active | Potency, µM (series often up to 56.4 µM), for the others: cytoprotection (ATP increase), hits mostly activators | PC12 HTT-Q103 induced, cytoprotection, ATP luminescence, 40 h; further: % of control where 0% means no effect; nearly all actives have a fitted effect of over 45% in size
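PC12 cells stably carrying ecdysone-inducible Htt exon 1 (Q103)–GFP were induced with 100 nM tebufenozide (final) alongside library compounds in a dose series. Cytoprotection was scored as retained ATP by ATPlite luminescence.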
Tau fluor counter = Counterscreen qHTS for Inhibitors of Tau Fibril Formation, Fluorescence Polarization; tau K18 P301L Alexa594 fluorescence, heparin fibrillization; Potency, µM (doses to about 57.7 µM), without a hit: top-dose activity change, negative = decrease; 280,000 tested, 0.93% active; AID 1463, 2008; further: on the % scale 0 is the no-effect control and ±100 the full control effect; nearly all actives have a fitted effect of over 55% in size
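Human K18 P301L tau (15 uM unlabeled plus 0.24 uM Alexa 594-labeled, final) in 100 mM sodium acetate pH 7 was mixed with compound and 20 uM heparin and incubated 6 hr at 37 C.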
Tau fibril ThT = qHTS for Inhibitors of Tau Fibril Formation, Thioflavin T Binding; Microtubule-associated protein tau (Homo sapiens), P10636; recombinant tau K18 P301L (four-repeat tau fragment), heparin-induced fibrillization, ThT fluorescence; Potency, µM (titrated, usually from 57.4 µM), for inactives: top-dose activity, negative = inhibition, actives largely listed as inhibitors; 270,000 tested, 2.1% active; AID 1460, 2008; further: on the % scale 0 is the no-effect control and ±100 the full control effect; nearly all actives have a fitted effect of over 55% in size
Target sequence (P10636 561-689 P618L limits assumed): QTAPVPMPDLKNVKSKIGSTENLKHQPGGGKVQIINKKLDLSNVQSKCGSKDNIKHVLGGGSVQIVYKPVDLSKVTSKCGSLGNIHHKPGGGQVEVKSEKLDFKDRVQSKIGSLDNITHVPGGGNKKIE
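Heparin-induced (20 uM) aggregation of recombinant human K18 P301L tau, 15 uM unlabeled with 0.24 uM labeled, pH 7 acetate buffer, 6 hr at 37 C with compound. Fibrils quantified by 30 uM ThT fluorescence after 1 hr ambient incubation.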
Tau FP inhib = qHTS for Inhibitors of Tau Fibril Formation, Fluorescence Polarization | K18 P301L tau heparin fibrillization, Alexa594 FP, 6 h | AID 1468, 2008 | Microtubule-associated protein tau (Homo sapiens), P10636 | Potency, µM (highest dose often 57.7 µM), for the others: top-dose activity, negative = inhibition, hits mostly inhibitors | 280,000 tested, 0.39% active; further: on the % scale 0 is the no-effect control and ±100 the full control effect; nearly all actives have a fitted effect of over 55% in size
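Steps: dispense K18 P301L tau (15 uM plus 0.24 uM Alexa 594 tracer, final) in pH 7 sodium acetate; add compound; add heparin (20 uM final); incubate 6 hr, 37 C; add ThT (30 uM final); after 1 hr ambient, read FP.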
* marks the source's active call; other numbers are inactive results; [ ] = dose if it differs, or a comment. The call rests on the fitted dose curve; in most records, active means well fitted curve in the direction sought with a large enough effect; inconclusive means small, poorly fitted or top-dose-only effect, or another doubt; inactive means no such curve, though single readings can be large; an effect the other way counts as inactive or inconclusive. Potency means the concentration at half of the fitted maximal effect.

How did Cc1ccc2sc(C)[n+](CCO)c2c1 do in these assays?
HTT aggregate: -9%; HTT cytoprotect: inconclusive; Tau fluor counter: -7%; Tau fibril ThT: inconclusive; Tau FP inhib: -11%

What do the screens show for `Cc1nnc(SCc2cccc3ccccc23)s1`?
HTT aggregate: 10%[9.22 µM]; HTT cytoprotect: 10%[10 µM]; Tau fluor counter: -5%; Tau fibril ThT: -1%; Tau FP inhib: 7%

Results for O=C1c2c(O)ccc(O)c2C(=O)c2c(NCCNCCO)ccc(NCCNCCO)c21 ?
HTT aggregate: 10µM*; HTT cytoprotect: -274%; Tau fluor counter: 3.2µM*[quencher]; Tau fibril ThT: 8.9µM*; Tau FP inhib: inconclusive

What do the screens show for `CCOC(=O)c1sc(SCC(=O)Nc2ccc(N(C)C)cc2)nc1N`?
HTT aggregate: 5%; HTT cytoprotect: -93%[10 µM]; Tau fluor counter: inconclusive; Tau fibril ThT: 14µM*; Tau FP inhib: 8%

Results for C=C(C)COc1ccc(-c2[nH]ncc2-c2ccc(OC)cc2)c(O)c1 ?
HTT aggregate: -30%[9.22 µM]; HTT cytoprotect: 8%[10 µM]; Tau fluor counter: 11µM*[quencher]; Tau fibril ThT: -15%; Tau FP inhib: inconclusive

How did Cc1ccc(OCC(=O)Nc2cccc(C(=O)OCc3cc(=O)n4nc(C)sc4n3)c2)cc1 do in these assays?
Tau fluor counter: -13%; Tau fibril ThT: inconclusive; Tau FP inhib: -1%

Results for CC1CCC(N2CC(=O)N(C3CCCCC3)C(c3ccc(Cl)cc3)C2=O)CC1 (stereo unspecified) ?
Tau fluor counter: 4%; Tau fibril ThT: -6%; Tau FP inhib: 1%

Results for N=C1/C(=C/c2coc3ccccc3c2=O)C(=O)N=C2SC(c3ccco3)=NN12 ?
HTT aggregate: 1%[9.22 µM]; HTT cytoprotect: 9%[10 µM]; Tau fluor counter: -19%; Tau fibril ThT: inconclusive; Tau FP inhib: -10%

What do the screens show for `CC(=O)Nc1ccc(S(=O)(=O)N2CCC(n3c(C)nc4cccnc43)CC2)cc1`?
Tau fluor counter: 2%; Tau fibril ThT: -3%; Tau FP inhib: 1%

How did CCOC(=O)/C=C(\C)Sc1cc(=O)oc2ccccc12 do in these assays?
HTT aggregate: 8%; HTT cytoprotect: 7%[10 µM]; Tau fluor counter: -14%; Tau fibril ThT: inconclusive; Tau FP inhib: -15%

Results for COCCCNC1=C(Cl)C(=O)c2ccccc2C1=O ?
HTT aggregate: 2%[9.22 µM]; HTT cytoprotect: -17%[10 µM]; Tau fluor counter: -12%; Tau fibril ThT: inconclusive; Tau FP inhib: 6%

Results for Cc1ccc(-c2cc(C(=O)NCCCN3CCOCC3)no2)cc1 ?
HTT aggregate: 3.2µM*; HTT cytoprotect: -32%; Tau fluor counter: -1%; Tau fibril ThT: -4%; Tau FP inhib: -3%

Results for COc1ccc(OC)c(Nc2cc(-c3ccccc3)nc(N)n2)c1 ?
HTT aggregate: 1.3µM*; HTT cytoprotect: -113%[10 µM]; Tau fluor counter: -28%; Tau fibril ThT: inconclusive; Tau FP inhib: 16%

What do the screens show for `Cc1ccc(C(=O)COC(=O)c2ccc3c(c2)C(=O)N(c2cccc4ncccc24)C3=O)cc1`?
HTT aggregate: 20µM*; HTT cytoprotect: 28%[10 µM]; Tau fluor counter: -20%; Tau fibril ThT: inconclusive; Tau FP inhib: -14%

Results for N#CC1=C2SCN(Cc3ccccc3)CN2C(=O)CC1c1cccs1 (stereo unspecified) ?
HTT aggregate: -5%; HTT cytoprotect: -9%; Tau fluor counter: -28%; Tau fibril ThT: 28µM*; Tau FP inhib: inconclusive

How did Cc1ccccc1NS(=O)(=O)c1ccc2[nH]c3c(c2c1)CCCCC3 do in these assays?
Tau fluor counter: 14µM*[quencher]; Tau fibril ThT: -11%; Tau FP inhib: 5%

How did C/C(=N/Nc1cc(-c2ccccc2)nc(-c2ccccc2)n1)c1ccc(O)cc1 do in these assays?
HTT aggregate: 35µM*; HTT cytoprotect: 12%[10 µM]; Tau fluor counter: 7.1µM*[quencher]; Tau fibril ThT: inconclusive; Tau FP inhib: inconclusive

Results for Cc1ccc(/C=C(\CCC(=O)O)c2nc3ccccc3s2)cc1[N+](=O)[O-] ?
HTT aggregate: 21%; HTT cytoprotect: 25%[10 µM]; Tau fluor counter: 11%; Tau fibril ThT: inconclusive; Tau FP inhib: 6%
